The list is not random: actives were taken first. Their share in the collection is about 5.8%.
KB-3-1 cytotox – KB-3-1 parental cell cytotoxicity; KB-3-1 viability, CellTiter-Glo ATP luminescence, 72 h; Potency, µM (titrated, usually from 46.1 µM), actives largely listed as cytotoxic; 1.4% of 400,000 active; AID 1347075; note: % is set by controls: 0 for no effect and ±100 for the full control effect; nearly all actives have a fitted effect of over 60% in size
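Parental KB-3-1 adenocarcinoma cells in phenol-red-free DMEM with 10% FBS were pin-treated with compounds at several concentrations, incubated 72 h at 37 °C, and viability read by CellTiter-Glo luminescence; concentration-effect curves were fitted after normalization.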
PINK1 expr mod – PINK1 expression modulation; PINK1 immunofluorescence, high-content cytometry, 24 h; Potency, µM (top dose mostly 76.6 µM), inactives show top-dose activation (PINK1 increase), most hits filed as activators; 0.2% of 410,000 active; AID 624263; active = well fitted activation curve with a large enough effect; inconclusive = small, poorly fitted or top-dose-only effect; cell line not stated here; note: % of control where 0% means no effect; nearly all actives have a fitted effect of over 65% in size
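A stable cell line was treated with compounds at 5 concentrations for 24 hours, with CCCP as control. PINK1 levels and mitochondrial localization were measured by immunofluorescence with mitochondrial, cell and nuclear markers after fixation, read by laser-scanning cytometry.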
ALOX12 inh – ALOX12 (human) lipoxygenase inhibition. AID 1671190. Potency, µM (series often up to 108 µM), for inactives: at the top dose activity change, negative = inhibition, most hits filed as inhibitors. 1.1% of 580,000 active. purified 12hLO, xylenol orange hydroperoxide absorbance; note: % is set by controls: 0 for no effect and ±100 for the full control effect
Target sequence (P18054 whole entry, looked up): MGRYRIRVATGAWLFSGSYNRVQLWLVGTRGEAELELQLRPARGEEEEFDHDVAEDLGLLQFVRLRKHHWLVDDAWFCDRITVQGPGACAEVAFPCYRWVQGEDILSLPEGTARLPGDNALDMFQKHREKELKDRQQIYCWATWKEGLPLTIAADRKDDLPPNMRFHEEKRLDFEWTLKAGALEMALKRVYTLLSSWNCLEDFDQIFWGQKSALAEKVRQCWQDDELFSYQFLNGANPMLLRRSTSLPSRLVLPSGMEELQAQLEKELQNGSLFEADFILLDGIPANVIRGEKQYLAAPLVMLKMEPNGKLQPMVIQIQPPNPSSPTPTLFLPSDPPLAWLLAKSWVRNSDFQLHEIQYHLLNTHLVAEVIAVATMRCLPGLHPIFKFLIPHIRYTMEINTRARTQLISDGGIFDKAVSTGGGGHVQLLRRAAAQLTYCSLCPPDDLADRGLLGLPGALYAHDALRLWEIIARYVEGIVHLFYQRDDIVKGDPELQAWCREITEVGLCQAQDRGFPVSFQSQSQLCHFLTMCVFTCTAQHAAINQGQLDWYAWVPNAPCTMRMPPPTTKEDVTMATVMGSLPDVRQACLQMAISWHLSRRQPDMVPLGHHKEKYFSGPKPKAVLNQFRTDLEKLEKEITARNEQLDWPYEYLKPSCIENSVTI
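Purified human 12hLO (150 nM final) in 25 mM Hepes, 0.01% Triton X-100, pH 7.0 was preincubated 15 min at room temperature with compound. Then 40 uM arachidonic acid was added, 30 min. Hydroperoxide was read by Fe-XO absorbance ratio 573/405 nm.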
KB-V1 cytotox – KB-V1 MDR subline cytotoxicity; Potency, µM (top dose mostly 46.1 µM), most hits filed as cytotoxic; KB-V1 MDR cells viability, CellTiter-Glo, 72 h; 3.4% of 400,000 active; AID 1347076; note: % is set by controls: 0 for no effect and ±100 for the full control effect; nearly all actives have a fitted effect of over 60% in size
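Potencies derive from concentration-effect curves fitted to normalized luminescence (CellTiter-Glo) of KB-V1 cells treated for 72 h at 37 degrees C in phenol-red-free DMEM containing 10% FBS.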
MCF10A rerep – inducers of DNA re-replication in MCF 10A breast cells; MCF 10A DNA re-replication, Hoechst nuclear intensity, 48 h; Potency, µM (titrated, usually from 46.1 µM), for the others: top-dose activity, positive = re-replication, most hits filed as activators; 2.9% of 350,000 active; AID 624296; note: % of control where 0% means no effect; nearly all actives have a fitted effect of over 50% in size
SW480 rerep – inducers of DNA re-replication in SW480 colon cancer cells; SW480 DNA re-replication, Hoechst DNA content imaging, 48 h; Potency, µM (highest dose often 46.1 µM), inactives show at the top dose re-replication activation, usual class: activators; 1.8% of 340,000 active; AID 624297; note: % of control where 0% means no effect; nearly all actives have a fitted effect of over 55% in size
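SW480 cells exposed to compounds for 48 hr at 37 C, 5% CO2, then Hoechst-stained 40 min. Nuclear DNA content imaged by fluorescence scanning (405 nm excitation, 500-530 nm emission); re-replication scored as increased high-intensity nuclei.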
* = called active by the depositor; ! = not confirmed by another sample; [ ] = dose if it differs, or a comment. Unless noted, calls come from the whole dose curve; as a rule, active = well fitted curve in the direction sought with a large enough effect; inconclusive = small, poorly fitted or top-dose-only effect, or another doubt; inactive = no such curve, though single readings can be large; an effect the other way counts as inactive or inconclusive. Potency is the fitted concentration of half-maximal effect.

What do the screens show for `CC(=O)Nc1ccc(NC(=O)C2Cc3c(-c4cccc(NC(C)=O)c4)ccnc3O2)cc1` (stereo unspecified)?
KB-3-1 cytotox: inactive; PINK1 expr mod: 1%; ALOX12 inh: -11%; KB-V1 cytotox: inactive

What do the screens show for `Cc1ccc(S(=O)(=O)Cc2ccc(C(=O)NCc3ccc4c(c3)OCO4)o2)cc1`?
KB-3-1 cytotox: inactive; PINK1 expr mod: -15%[38.3 µM]; ALOX12 inh: inconclusive; KB-V1 cytotox: 9.2µM*; MCF10A rerep: 13%; SW480 rerep: -6%

Results for S=C(NCc1cccs1)Nc1cccc2ccccc12 ?
KB-3-1 cytotox: inactive; PINK1 expr mod: -1%; ALOX12 inh: inconclusive; KB-V1 cytotox: inactive; MCF10A rerep: -49%; SW480 rerep: 68%

How did CCCCc1ccc(C2C3=C(CC(C)(C)CC3=O)NC3=C2C(=O)c2ccccc23)cc1 (stereo unspecified) do in these assays?
KB-3-1 cytotox: inconclusive; PINK1 expr mod: 2%; ALOX12 inh: -29%; KB-V1 cytotox: 16µM*; MCF10A rerep: -3%; SW480 rerep: -8%

What do the screens show for `Cc1ccc(NC(=O)C2CCN(c3cc(C(F)(F)F)ncn3)CC2)cc1`?
ALOX12 inh: 2%

Results for CCC(C)n1ncn(-c2ccc(N3CCN(c4ccc(O)cc4)CC3)cc2)c1=O (stereo unspecified) ?
KB-3-1 cytotox: 1.5µM*; PINK1 expr mod: 2%; ALOX12 inh: -21%; KB-V1 cytotox: inactive; MCF10A rerep: inconclusive; SW480 rerep: -8%

How did Cc1nc2ccc(NC(=S)N3CCCC3)cc2nc1C do in these assays?
KB-3-1 cytotox: inactive; PINK1 expr mod: 3%; ALOX12 inh: inconclusive; KB-V1 cytotox: inactive; MCF10A rerep: 0.73µM*; SW480 rerep: -4%

What do the screens show for `N=c1c(C(=O)NCCc2ccccc2)cc2c(=O)n3ccccc3nc2n1Cc1ccco1`?
KB-3-1 cytotox: inactive; PINK1 expr mod: 10%; ALOX12 inh: -26%; KB-V1 cytotox: inconclusive; MCF10A rerep: 9.2µM*; SW480 rerep: 18µM*

How did COc1cc(/C=N\NC(=O)c2sc(N)nc2C)cc(OC)c1OC do in these assays?
KB-3-1 cytotox: inactive; PINK1 expr mod: -1%; ALOX12 inh: 0%; KB-V1 cytotox: inactive; MCF10A rerep: 21µM*; SW480 rerep: -5%

How did Cc1ccccc1N1Cc2c(ncnc2N2CCN(Cc3ccccc3)CC2)N(C)CC1=O do in these assays?
ALOX12 inh: 9%

What do the screens show for `CCN(CC)CCCCN1c2ccccc2Sc2ccccc21`?
KB-3-1 cytotox: inconclusive; PINK1 expr mod: -3%; ALOX12 inh: 0%; KB-V1 cytotox: inconclusive; MCF10A rerep: 26µM*; SW480 rerep: 18µM*

What do the screens show for `CCc1ccc(CN(C)C(=O)CCc2nc3ccccc3n(-c3ccc(OC)cc3)c2=O)cc1`?
KB-3-1 cytotox: inactive; PINK1 expr mod: -2%; ALOX12 inh: -15%; KB-V1 cytotox: 12µM*; MCF10A rerep: inconclusive; SW480 rerep: inconclusive

What do the screens show for `CCOC(=O)C1(Cc2cccc(OC)c2)CCN(Cc2ccccc2OC)CC1`?
KB-3-1 cytotox: inactive; PINK1 expr mod: 8%; ALOX12 inh: 2%; KB-V1 cytotox: inconclusive; MCF10A rerep: 6%; SW480 rerep: -1%

How did N#C/C(C(=O)Nc1ccc(Cl)cc1)=C(/S)Nc1ccccc1 do in these assays?
KB-3-1 cytotox: inactive; PINK1 expr mod: 2%; ALOX12 inh: 1.8µM*; KB-V1 cytotox: inconclusive; MCF10A rerep: inconclusive; SW480 rerep: inconclusive

Results for CC(=O)O[C@H]1C(=O)[C@@]2(C)[C@H]([C@H](OC(=O)c3ccccc3)[C@]3(O)C[C@H](OC(=O)[C@H](O)[C@@H](NC(=O)c4ccccc4)c4ccccc4)C(C)=C1C3(C)C)[C@]1(OC(C)=O)CO[C@@H]1C[C@@H]2O ?
KB-3-1 cytotox: 0.046µM*!; PINK1 expr mod: 4%; ALOX12 inh: -5%; KB-V1 cytotox: 13µM*!; MCF10A rerep: inconclusive; SW480 rerep: 2.6µM*

Results for COCCCNC(=O)/C=C1\Sc2ccccc2N(Cc2ccccc2F)C1=O ?
KB-3-1 cytotox: inactive; PINK1 expr mod: 10%; ALOX12 inh: 18%; KB-V1 cytotox: inactive; MCF10A rerep: inconclusive; SW480 rerep: 18µM*

How did N#Cc1ccc(-n2cccc2C=O)cc1 do in these assays?
ALOX12 inh: -9%

How did CC1=C[C@@H](CC#N)[C@H](C(C)C)C[C@H]1CC(=O)N1CCN(c2cnccn2)CC1 do in these assays?
ALOX12 inh: 35%[176 µM]

Results for COc1ccccc1-c1coc2cc(OC(=O)c3ccccc3C)ccc2c1=O ?
ALOX12 inh: 7%

What do the screens show for `Nc1ccccc1N1C(=O)c2cccc3cccc(c23)C1=O`?
KB-3-1 cytotox: inactive; PINK1 expr mod: -2%; ALOX12 inh: 141%; KB-V1 cytotox: inconclusive; MCF10A rerep: 8.2µM*; SW480 rerep: 18µM*

Results for CCc1ccc(C(=O)N2CCN(C(=O)c3nnn4c3COC(c3ccc(OC)cc3)C4)CC2)cc1 (stereo unspecified) ?
ALOX12 inh: 8%

What do the screens show for `CCc1cccc(-n2nnc(-c3nsc(NC(=O)c4cccc(F)c4)n3)c2C)c1`?
ALOX12 inh: 1%

What do the screens show for `Cc1ccccc1-n1ncc2c1NC(=O)CC21C(=O)N(CC(N)=O)c2c(C)cccc21` (stereo unspecified)?
ALOX12 inh: 10%

Results for CC(=O)Nc1ccc(NC(=O)C2Cc3c(-c4cccc(C(C)=O)c4)ccnc3O2)cc1 (stereo unspecified) ?
KB-3-1 cytotox: inactive; PINK1 expr mod: 2%; ALOX12 inh: -3%; KB-V1 cytotox: inactive

How did NC(=O)CN1C(=O)/C(=c2\sc3nc(=O)c(Cc4ccccc4)nn3c2=O)c2ccccc21 do in these assays?
KB-3-1 cytotox: inactive; PINK1 expr mod: 0%; ALOX12 inh: 0%; KB-V1 cytotox: inactive; MCF10A rerep: 8%; SW480 rerep: -8%

Results for O=C(Nc1ccc(Cl)cc1)N1CCC(c2nn(-c3ccc(Cl)cc3)c(=O)[nH]2)CC1 ?
ALOX12 inh: 13µM*

What do the screens show for `O=C(NCC(=O)N1CCN(c2ccccc2O)CC1)c1ccc2c(c1)OCO2`?
KB-3-1 cytotox: inactive; PINK1 expr mod: -2%; ALOX12 inh: 32µM*; KB-V1 cytotox: inactive; MCF10A rerep: -16%; SW480 rerep: -3%

What do the screens show for `O=C(N/N=C/c1ccc(F)cc1)c1cc(-c2ccc3c(c2)OCO3)n[nH]1`?
KB-3-1 cytotox: inactive; PINK1 expr mod: 3%; ALOX12 inh: -15%; KB-V1 cytotox: inactive; MCF10A rerep: 29µM*; SW480 rerep: 4%

What do the screens show for `Cc1cccc(C2=NN(c3ccccc3)[C@H](CO)[C@H]2c2ccc(F)cc2)c1`?
KB-3-1 cytotox: inactive; PINK1 expr mod: -1%; ALOX12 inh: inconclusive; KB-V1 cytotox: inactive; MCF10A rerep: inconclusive; SW480 rerep: 5.2µM*

Screening results (PubChem)
